From PubChem BioAssay
A selection: hits, their analogues and other compounds. The true share with any hit is near 3.5%.
Pf apPOL inh = Pf-apPOL DNA polymerase inhibition; inhibition, % at 10 µM; AID 1794808; Recombinant Pf-apPOL, molecular beacon fluorescence, 1.5 h; 210,000 compounds, 0.25% hits
mHTT CaM bind = mHTT-calmodulin interaction abrogation. P42858. AlphaScreen His-mHTT/GST-CaM binding, luminescence. inhibition, % at 15 µM. 190,000 compounds, 3.6% hits. AID 1671202;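 also: 0% = both proteins with DMSO and 100% = one protein alone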
* hit, by the source's call; . = not tested or not shown; + = active, no number. Rule as the data show it: active = inhibition above about 50%; inactive = the rest.

SMILES | Pf apPOL inh | mHTT CaM bind
Cc1ccc(C(c2ccc(C)o2)c2cccc([N+](=O)[O-])c2O)o1 | -8 | 79*
Cc1ccc(-c2cc(C(=O)N3CCCC(C(=O)N4CCC(C)CC4)C3)no2)cc1 (stereo not drawn) | -1 | 25
CCCC(=O)N1CCc2c(c(COCc3ccc(C)cc3)nn2C)C1 | -6 | 3
CCCc1ccc(OCC(O)CN2CCCC2)cc1 (stereo not drawn) | -1 | -3
Cc1cc2nc(-c3cc(NC(=O)c4cccnc4)ccc3Cl)oc2cc1C | 8 | 1
COc1ccc(Oc2c(C)oc3cc(OC(=O)C4CC4)ccc3c2=O)cc1 | -6 | 3
Cc1ccc(CC(=O)NC2CCN(c3ccc(C)cc3)C2=O)cc1 (stereo not drawn) | -3 | -6
O=C(NCc1ccc(Cl)cc1)c1ccc(N2CC3CC(C2)c2cccc(=O)n2C3)c([N+](=O)[O-])c1 (stereo not drawn) | -8 | 59*
CCOc1cccc2cc(C(N)=O)c(=NCc3ccccc3)oc12 | -1 | -2
CC(NC(=O)c1cn2c(n1)CSCC2)c1ccc(F)cc1 (stereo not drawn) | -6 | 93*
CCC(=O)N1c2ccccc2NC2=C(C(=O)CC(C)(C)C2)C1CC1CC=C(C)C1(C)C (stereo not drawn) | -1 | 59*
COc1ccc2[nH]cc(CCN3CC(C(=O)Nc4ccc(F)c(Cl)c4)CC3=O)c2c1 (stereo not drawn) | -2 | 55*
Cc1c(N=C/C=C/c2cccc([N+](=O)[O-])c2)c(=O)n(-c2ccccc2)n1C | 1 | 0
Cc1ccccc1Cc1nc(-c2ccc(=O)[nH]c2)no1 | 5 | 3
O=C1[C@H](Cc2ccccc2)NCCCC[C@H](c2ccc(Cl)cc2)N1Cc1ccccc1 | -6 | 37
O=C(Nc1nnc2ccccn12)c1ccc(Cl)cc1 | -10 | 52*
COc1ccc(C2C=C(c3cccs3)Nc3ncnn32)cc1OC (stereo not drawn) | -3 | 6
COc1cc(O)c(CN2CCCCC2)c2oc(-c3ccccc3)cc(=O)c12 | -7 | 2
COc1ccc(Nc2nnc(-c3ccc(C)c(S(N)(=O)=O)c3)c3ccccc23)cc1C(N)=O | -6 | 54*
COc1ccccc1C(=O)O/N=C1\C=CC(=O)C=C1C | -1 | +
O=C(Nc1ccc(C(=O)N2CCCCC2)cc1)C1C2CC3OC(=O)C1C3C2 (stereo not drawn) | -6 | -2
O=C1C[C@@H]2CCN3C(=O)CCC[C@@H]([C@H]23)[C@@H]1Cc1ccccc1 | -5 | 2
CC(C)C[C@@H](CO)N1CCN(CCc2ccccc2)CCC1=O | -1 | 8
O=C(Cc1csc(NC(=O)c2ccco2)n1)Nc1ccc(F)c(C(F)(F)F)c1 | 8 | 59*
Cn1cccc1C(=O)N1CCC(CCOc2ccccc2)CC1 | -7 | 58*
SMILES | Pf apPOL inh | mHTT CaM bind
CC(=O)Nc1ccc(S(=O)(=O)Nc2ccc(C)cc2[N+](=O)[O-])cc1 | 0 | 51*
Cc1cccc(Nc2c([N+](=O)[O-])cc([N+](=O)[O-])c3cccnc23)c1 | -4 | 33
O=[N+]([O-])CC(c1ccc2c(c1)OCO2)c1c[nH]c2ccccc12 (stereo not drawn) | -6 | 20
O=[N+]([O-])c1ccccc1OCCOC1OCCOC1OCCOc1ccccc1[N+](=O)[O-] (stereo not drawn) | -4 | .
COc1cc(/C=C2\C(=O)NC(=O)N(c3ccc(Br)c(C)c3)C2=O)cc(OC)c1OC | -3 | 9
COc1cccc(CC(=O)N2CCC(c3nc(-c4ccc(NC(C)=O)cc4)no3)CC2)c1 | 2 | 11
O=C(Nc1nc2ccc([N+](=O)[O-])cc2s1)c1cc([N+](=O)[O-])ccc1Cl | 3 | 11
COc1ccc(-c2nn(C)c(=O)c3ccccc23)cc1NC(=O)c1ccccc1OC | 0 | 5
O=C(C1CCCN(C(=O)C2CCCC2)C1)N1CCOCC1 (stereo not drawn) | 2 | -3
Cc1ccc(N2C=C(C#N)S(=O)(=O)c3ccc(Cl)cc32)cc1C | -4 | 2
C#CCOc1ccc(C2C(C#N)=C(N)Oc3cc(O)ccc32)cc1OC (stereo not drawn) | -1 | 10
COc1ccccc1NC1=C(Cl)C(=O)c2ccccc2C1=O | 11 | .
Cc1ccc(C(=O)NCC2CCCN(S(=O)(=O)c3c(C)cc(C)cc3C)C2)cc1 (stereo not drawn) | -5 | -4
CC1=C(C#N)C(=O)N(CC(C)O)C(=O)/C1=C\c1ccc(-c2cccc(Cl)c2C)o1 (stereo not drawn) | -8 | 75*
O=C(Cc1ccccc1Cl)NCC1CCN(C(=O)Nc2ccc(F)cc2)CC1 | -2 | -2
Cc1cc(C)cc(NC(=O)N2CCc3cn(C)c4cccc(c34)C2)c1 | -9 | 4
CCN1C(=O)C(C)(C(=O)NCc2cccc(Cl)c2)Oc2cccnc21 (stereo not drawn) | 2 | -6
O=C(Cc1ccc(F)cc1)Nc1ncccn1 | -3 | 17
Cc1sc2ccn(CC(C)C)c(=O)c2c1C(=O)N1CCCC(C)C1 (stereo not drawn) | 3 | 10
N#Cc1ccccc1N=Cc1cc2c(cc1[N+](=O)[O-])OCO2 | -2 | 19
O=C(Cc1ccccc1)N1N=C(c2ccc(Cl)cc2)CC1(O)C(F)(F)F (stereo not drawn) | -6 | 4
